The full list was thinned out, with hits kept by preference.
IDE exosite inh: exo-site inhibitors of human IDE, primary screen, biochemical, fluorescence anisotropy, probe displacement. purified IDE, FL-6b probe fluorescence polarization; stronger effect = lower value. z-score at 20 µM. 17,000 compounds, 6.3% hits. AID 1259349, 2017;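 active means z-score of -3 or lower, meaning strong loss of probe binding signal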;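 further: His-tagged human IDE residues 42-1019 made in E. coli with 30 nM FL-6b probe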
Target sequence (P14735 42-1019 limits assumed): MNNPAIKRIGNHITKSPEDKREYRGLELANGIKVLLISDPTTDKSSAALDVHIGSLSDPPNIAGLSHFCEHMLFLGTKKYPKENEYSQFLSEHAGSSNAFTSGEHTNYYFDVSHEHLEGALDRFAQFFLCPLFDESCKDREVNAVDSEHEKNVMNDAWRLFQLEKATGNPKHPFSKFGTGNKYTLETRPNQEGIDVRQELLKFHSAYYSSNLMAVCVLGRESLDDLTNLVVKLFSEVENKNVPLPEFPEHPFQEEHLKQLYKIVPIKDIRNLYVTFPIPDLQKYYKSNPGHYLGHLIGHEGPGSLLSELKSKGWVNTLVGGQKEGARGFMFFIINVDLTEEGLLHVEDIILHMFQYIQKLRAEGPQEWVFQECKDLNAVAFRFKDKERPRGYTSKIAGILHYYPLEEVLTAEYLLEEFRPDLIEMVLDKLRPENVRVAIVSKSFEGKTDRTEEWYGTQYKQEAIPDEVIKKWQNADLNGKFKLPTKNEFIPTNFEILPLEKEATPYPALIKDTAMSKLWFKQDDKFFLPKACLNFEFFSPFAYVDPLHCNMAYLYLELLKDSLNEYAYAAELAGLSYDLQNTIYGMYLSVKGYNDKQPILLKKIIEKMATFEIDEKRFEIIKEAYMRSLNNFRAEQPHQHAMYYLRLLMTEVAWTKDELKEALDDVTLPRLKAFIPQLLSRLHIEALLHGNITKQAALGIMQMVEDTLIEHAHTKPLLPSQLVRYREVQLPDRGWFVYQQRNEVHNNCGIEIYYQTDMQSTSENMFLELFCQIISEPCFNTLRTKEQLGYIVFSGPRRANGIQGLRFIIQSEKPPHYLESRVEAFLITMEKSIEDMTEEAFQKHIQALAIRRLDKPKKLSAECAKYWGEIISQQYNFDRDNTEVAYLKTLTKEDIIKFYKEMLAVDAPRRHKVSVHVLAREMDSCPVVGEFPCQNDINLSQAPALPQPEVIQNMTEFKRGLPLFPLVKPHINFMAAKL
Numbers stand for hits; i = inactive; ! = not confirmed by another sample.

SMILES | IDE exosite inh
N#Cc1ccc(-c2ccc([C@@H]3[C@@H](CO)N4C(=O)CN(C(=O)C5CCC5)C[C@@H]34)cc2)cc1 | i
CN1C(=O)c2cc(NC(=O)Nc3ccc(Cl)cc3)ccc2OC[C@@H]2O[C@H](CC(=O)NCCN3CCCCC3)CC[C@@H]21 | i
Cc1cccc(-c2ccc([C@@H]3[C@H]4CN(C(=O)c5cccnc5)CC(=O)N4[C@H]3CO)cc2)c1 | -17.7
CCCC(=O)N1CC2(CCN(S(=O)(=O)CC)CC2)c2c(n(C)c3cc(OC)ccc23)[C@@H]1CO | i
Cc1cccc(-c2ccc([C@H]3[C@H]4CN(C(=O)c5cnccn5)CC(=O)N4[C@H]3CO)cc2)c1 | -5.35
O=C(CC1CC1)N1CC(=O)N2[C@H](C1)[C@@H](c1ccc(-c3ccccc3)cc1)[C@@H]2CO | -8.94
O=C(CN1CCOCC1)N1CCCCN2[C@@H](CO)[C@H](c3ccc(C#Cc4ccccc4)cc3)[C@@H]2C1 | -7.1
Cc1noc(C)c1S(=O)(=O)Nc1ccc2c(c1)CC(=O)N([C@H](C)CO)C[C@@H](C)[C@H](CN(C)Cc1ccc(Oc3ccccc3)cc1)O2 | i
COc1ccccc1-c1ccc(C2[C@H]3CNC[C@@H]2N3C(=O)Nc2ccccc2F)cc1 (stereo not given in full) | -10.7
CCCC#Cc1ccc([C@@H]2[C@H]3CN(C(=O)Nc4ccccc4F)CC(=O)N3[C@H]2CO)cc1 | i
COc1cccc(NC(=O)N2[C@@H]3CNC[C@H]2C3c2ccc(-c3cccc(OC)c3)cc2)c1 (stereo not given in full) | -7.29!
c1cncc(-c2ccc(C3[C@@H]4CN(Cc5nccs5)C[C@H]3N4)cc2)c1 (stereo not given in full) | i
O=C(Cc1ccccn1)N1CC(=O)N2[C@@H](CO)[C@@H](c3ccc(-c4ccc(F)cc4)cc3)[C@@H]2C1 | i
COc1ccc(-c2ccc([C@@H]3[C@@H](CO)N4C(=O)CN(C(=O)Cc5ccccn5)C[C@H]34)cc2)cc1 | i
Cc1ccc(-c2ccccc2[C@H]2[C@@H](C#N)N(C(=O)Cc3cccnc3)[C@H]2CO)cc1 | i
C[C@@H]1CN([C@H](C)CO)C(=O)c2cc(-c3ccc(C#N)cc3)cnc2O[C@@H]1CN(C)Cc1cccnc1 | i
O=C(c1ccccc1F)N1CC(=O)N2[C@H](CO)[C@@H](c3ccc(C#Cc4ccc(F)cc4)cc3)[C@@H]2C1 | i
CCCNC(=O)N1[C@H](CO)[C@H](c2ccc(/C=C/c3ccccc3)cc2)[C@@H]1C#N | i
C/C=C/c1ccc([C@H]2[C@@H](CO)N3CCCCN(C(=O)C4CCCC4)C[C@@H]23)cc1 | i
COc1cccc(C#Cc2ccc([C@@H]3[C@@H](C#N)N(C(=O)c4ccccn4)[C@H]3CO)cc2)c1 | i
C[C@H](O)C#Cc1ccc([C@H]2[C@H]3CN(C(=O)Nc4ccccc4)CCCCN3[C@H]2CO)cc1 | i
C[C@@H]1CN([C@@H](C)CO)C(=O)c2cc(/C=C/c3ccccc3)cnc2O[C@@H]1CN(C)S(=O)(=O)c1ccccc1F | -3.96
O=C(Cc1ccccc1)N1CC[C@H]2[C@H](CO)Nc3ccc(C4=CCCCC4)cc3[C@H]21 | i
O=C(c1ccccc1)N1CC(=O)N2[C@H](CO)[C@H](c3ccc(/C=C/c4ccccc4)cc3)[C@@H]2C1 | i
OC[C@@H]1[C@H](c2ccc(C#Cc3cccnc3)cc2)[C@H]2CN(Cc3ccccc3F)CCCCN12 | i
SMILES | IDE exosite inh
CN(C)CC#Cc1ccc([C@@H]2[C@@H](CO)N3CCCCN(C(=O)C4CCC4)C[C@@H]23)cc1 | i
N#C[C@@H]1[C@@H](c2ccccc2)[C@H](CO)N1C(=O)Nc1cccc(F)c1 | i
O=C1CN(S(=O)(=O)c2cccc(F)c2)C[C@@H]2[C@@H](c3ccc(C4=CCCC4)cc3)[C@H](CO)N12 | i
O=C(CC1CC1)N1CC(=O)N2[C@H](CO)[C@H](c3ccc(-c4cccnc4)cc3)[C@@H]2C1 | i
CN(C)CC(=O)N1[C@H](C#N)[C@@H](c2ccc(-c3ccccc3F)cc2)[C@@H]1CO | i
COCC(=O)N1CC(=O)N2[C@H](C1)[C@H](c1ccc(Br)cc1)[C@@H]2CO | i
CN(C)CC#Cc1ccc([C@@H]2[C@H]3CN(C(=O)C4CCC4)CCCCN3[C@H]2CO)cc1 | i
COc1cccc(C(=O)Nc2ccc3c(c2)C(=O)N(C)[C@@H]2CC[C@@H](CC(=O)N[C@@H](C)c4ccccc4)O[C@H]2CO3)c1 | i
COc1ccc2c3c([nH]c2c1)[C@H](CO)N(Cc1cccc(F)c1)CC31CCN(C(C)=O)CC1 | -6.64
C[C@@H](NC(=O)C[C@@H]1CC[C@H]2[C@@H](COC[C@H](O)CN2Cc2ccc(C(F)(F)F)cc2)O1)c1ccccc1 | i
CCCNC(=O)Nc1ccc2c(c1)OC[C@@H](C)N(C(=O)C1CCOCC1)C[C@H](C)[C@H](OC)CN(C)C2=O | i
CO[C@H]1CN(C)C(=O)c2cc(NC(C)=O)ccc2OC[C@@H](C)N(S(C)(=O)=O)C[C@@H]1C | i
O=C(CN1CCOCC1)N1CCCCN2[C@@H](CO)[C@@H](c3ccc(C#Cc4ccccc4)cc3)[C@@H]2C1 | -5.5
CN(C[C@H]1[C@@H](c2ccccc2)[C@H](CO)N1Cc1ccccn1)S(C)(=O)=O | i
N#C[C@H]1[C@H](c2ccc(-c3ccccc3)cc2)[C@H](CO)N1C(=O)Cc1ccncc1 | i
CS(=O)(=O)N1C[C@H](O)COC[C@H]2O[C@@H](CC(=O)NCc3ccccc3)CC[C@@H]21 | i
O=C(CN1CCOCC1)N1CCCCN2[C@H](CO)[C@H](c3ccc(C#Cc4ccccc4F)cc3)[C@H]2C1 | -5.5
C/C=C/c1ccc([C@H]2[C@H]3CN(C(=O)c4cnccn4)CC(=O)N3[C@H]2CO)cc1 | i
C[C@H](O)C#Cc1ccc([C@@H]2[C@H](CO)N3CCCCN(CC4CCOCC4)C[C@@H]23)cc1 | i
OC[C@@H]1[C@H](c2ccc(-c3ccccc3)cc2)[C@@H]2CN(Cc3ccccn3)CCCCN12 | -3.03
COc1cccc(C(=O)Nc2ccc3c(c2)C(=O)N(C)[C@H]2CC[C@@H](CC(=O)N[C@H](C)c4ccccc4)O[C@@H]2CO3)c1 | -3.58
OC[C@@H]1[C@H](c2ccc(C#Cc3ccccc3F)cc2)[C@@H]2CN(CC3CCOCC3)CCCCN12 | i
C[C@@H]1CN([C@@H](C)CO)C(=O)c2cc(N(C)C)ccc2O[C@H]1CN(C)Cc1ccc(Oc2ccccc2)cc1 | i
COc1ccc2c3c([nH]c2c1)[C@@H](CO)N(C(=O)Nc1ccc(F)cc1)CC31CCN(C(=O)Cc2ccncc2)CC1 | i
O=C(CN1CCOCC1)N1CCCCN2[C@H](CO)[C@@H](c3ccc(-c4ccccc4)cc3)[C@H]2C1 | i
SMILES | IDE exosite inh
O=C1CN(S(=O)(=O)Cc2ccccc2)C[C@H]2[C@@H](c3ccc(C#Cc4ccccc4)cc3)[C@@H](CO)N12 | -3.5
CO[C@@H]1CN(C)C(=O)c2cc(NC(=O)Nc3ccccc3Cl)ccc2OC[C@@H](C)N(S(=O)(=O)CC(F)(F)F)C[C@H]1C | i
C/C=C/c1ccc([C@@H]2[C@H](CO)N(C(=O)c3ccccc3)C23CN(C(C)=O)C3)cc1 | i
C/C=C/c1ccc([C@@H]2[C@H](C#N)N(C(=O)Cc3ccccn3)[C@H]2CO)cc1 | i
O=C(Nc1ccccc1F)N1CCCCN2[C@H](CO)[C@H](c3ccc(C#Cc4ccccc4)cc3)[C@H]2C1 | i
OC[C@@H]1[C@@H](c2ccc(-c3ccccc3F)cc2)[C@@H]2CN(Cc3ccncc3)CCCCN12 | i
Cc1noc(C)c1S(=O)(=O)Nc1ccc2c(c1)CC(=O)N([C@H](C)CO)C[C@H](C)[C@@H](CN(C)Cc1ccc(Oc3ccccc3)cc1)O2 | -3.6
CCS(=O)(=O)Nc1ccc2c(c1)C(=O)N(C)[C@@H]1CC[C@H](CC(=O)N3CCN(C)CC3)O[C@H]1CO2 | i
COc1ccc(-c2ccc([C@@H]3[C@@H](CO)N(C(=O)NC(C)C)[C@H]3C#N)cc2)cc1 | i
